In all, about 310,000 compounds went through this assay and about 14,000 (4.5%) showed an effect of 50% or more. Effects have a minus sign here. This excerpt belongs to a sample that is enriched for strong results.
biological target: human ether-à-go-go-related gene (hERG) potassium channel (human, UniProt Q12809); experiment: primary screen, population patch clamp on CHO cells stably expressing hERG; higher = less effect of the substance
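Also: peak tail current of the secondary pulse compared with the same well before compound.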

human ether-à-go-go-related gene (hERG) potassium channel, sequence (Q12809 whole entry, looked up): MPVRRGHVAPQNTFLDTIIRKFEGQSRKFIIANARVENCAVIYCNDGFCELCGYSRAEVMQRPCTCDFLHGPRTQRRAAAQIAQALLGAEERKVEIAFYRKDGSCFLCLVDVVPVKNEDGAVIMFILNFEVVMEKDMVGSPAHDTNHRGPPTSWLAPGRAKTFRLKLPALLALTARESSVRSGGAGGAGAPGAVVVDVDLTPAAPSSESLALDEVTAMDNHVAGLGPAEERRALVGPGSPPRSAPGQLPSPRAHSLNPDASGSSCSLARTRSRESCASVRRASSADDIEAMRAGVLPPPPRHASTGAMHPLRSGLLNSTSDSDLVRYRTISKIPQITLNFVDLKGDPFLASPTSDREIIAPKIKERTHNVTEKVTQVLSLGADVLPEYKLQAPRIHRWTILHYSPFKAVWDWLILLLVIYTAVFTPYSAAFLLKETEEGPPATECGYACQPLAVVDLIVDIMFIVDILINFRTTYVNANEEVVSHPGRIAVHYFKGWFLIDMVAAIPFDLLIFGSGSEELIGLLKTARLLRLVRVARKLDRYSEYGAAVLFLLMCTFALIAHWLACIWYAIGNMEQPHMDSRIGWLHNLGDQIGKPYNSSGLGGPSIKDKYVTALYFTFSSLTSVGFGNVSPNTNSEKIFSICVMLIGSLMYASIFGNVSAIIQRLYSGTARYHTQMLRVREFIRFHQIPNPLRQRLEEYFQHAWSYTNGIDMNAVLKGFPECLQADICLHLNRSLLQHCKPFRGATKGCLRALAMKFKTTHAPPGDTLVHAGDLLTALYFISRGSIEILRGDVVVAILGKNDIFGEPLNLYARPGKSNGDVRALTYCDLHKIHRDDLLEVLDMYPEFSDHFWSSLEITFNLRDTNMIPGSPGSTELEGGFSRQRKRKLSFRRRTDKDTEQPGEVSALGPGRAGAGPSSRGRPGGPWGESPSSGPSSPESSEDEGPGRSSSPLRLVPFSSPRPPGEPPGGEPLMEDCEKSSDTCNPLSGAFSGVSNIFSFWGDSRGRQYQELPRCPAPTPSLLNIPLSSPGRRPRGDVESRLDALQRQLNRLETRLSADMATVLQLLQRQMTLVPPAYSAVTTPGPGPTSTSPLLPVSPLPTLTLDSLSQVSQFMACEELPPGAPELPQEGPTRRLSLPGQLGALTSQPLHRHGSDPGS

Structure (SMILES)	hERG current change (%, negative = inhibition) at 10uM
COc1ccc(-c2cc(=O)oc3cc(OC(=O)C4CCCCC4)c(Cl)cc23)cc1	11.2%
Cc1ccccc1OCCC(=O)OCC(=O)c1c(N)n(CC(C)C)c(=O)n(C)c1=O	-75.2%
CCOC(=O)c1sc2nc(C)nc(NC3CCC(O)CC3)c2c1C (stereo not drawn)	2.9%
Cc1ccc(OCC(=O)N/N=C\c2cccn2C)c([N+](=O)[O-])c1	-8.65%
COc1ccc(CNC(=O)CNC(C)c2ccc(F)cc2)cc1.O=C(O)C(=O)O (stereo not drawn)	5.06%
CN1CCN(CCOc2ccc(Cl)c(Cl)c2)CC1.O=C(O)C(=O)O	-22.3%
CCc1nc(Nc2ccccc2OC)c2oc3ccccc3c2n1.Cl	12.5%
O=C(Cc1ccc(Cl)cc1)Nc1cccc(S(=O)(=O)Nc2ccccc2F)c1	11.9%
Cc1cc(C)n2nc(NCc3cccc(Br)c3)nc2n1	-70%
Cc1csc(NC(=O)CSc2nnc3ncccn23)n1	-14.3%
CC(C)CNC(=O)C1CCCN(S(=O)(=O)c2ccc(-n3cnnn3)cc2)C1 (stereo not drawn)	-0.697%
CC1(C(=O)NCCCNc2ncc(C(F)(F)F)cc2Cl)C=CCN1C(=O)c1ccccc1 (stereo not drawn)	-56.4%
CCCN1CCC(N(CCc2ccccc2)Cc2ccccc2)CC1	-72.2%
Cc1nc(CNC(=O)C2CCC(=O)N(Cc3cccc(F)c3)C2)sc1C (stereo not drawn)	5.68%
O=C(CCc1ccccc1)Nc1ccccc1C(=O)NCc1ccco1	0.64%
COc1ccc(CNC(=O)C(=O)NC2CCC(C)CC2)cc1 (stereo not drawn)	19.4%
O=C(CCCN1C(=O)/C(=C/c2ccccc2Cl)SC1=S)NNC(=O)c1ccccc1Cl	29.8%
Oc1nc(Nc2ccc(Cl)cc2Cl)sc1/C=C1\C=Nc2ccccc21	9.08%
COc1ccccc1NC(=O)/C(=N/OCc1ccc(C#N)cc1)C(C)=O	-18.2%
CSc1ccc(CNC(=O)C2Cc3cc(S(=O)(=O)N4CCCCC4)ccc3N2C(C)=O)cc1 (stereo not drawn)	-57.1%
O=C(CNC1CCCCCC1)Nc1ccc(S(=O)(=O)NC2CC2)cc1	1.98%

Structure (SMILES)	hERG current change (%, negative = inhibition) at 10uM
COc1ccc(NC(=O)NNC(=O)COc2ccc3cc(Br)ccc3c2)cc1OC	5.68%
Cc1nc(-c2ccc(F)cc2)c(CC(=O)Nc2cccc(S(=O)(=O)N3CCOCC3)c2)s1	-15.8%
N#CCSc1nnc(-c2cccnc2)n1-c1ccccc1	-7.93%
CCN(CC)CCNC(=S)Nc1ccc(Cl)cc1	-21.7%
O=C(CSc1ccc(Cl)cc1)Nc1ccccc1N1CCN(C(=O)c2ccc(Cl)cc2)CC1	-10.7%
COc1ccc(-n2ncc3c2CC(C)(C)CC3NC(=O)CSc2ccccn2)cc1 (stereo not drawn)	-68%
CCOc1ccc(CN(C)C(=O)[C@H](Cc2ccccc2)NC(=O)OCc2ccccc2)cc1OC	-15.7%
Cc1occc1-c1nnc(SCC(=O)Nc2ccccc2)n1C	9.72%
Cc1ccc(S(=O)(=O)NC(=O)C2CCCCC2)cc1	14.3%
O=C(OCc1nnc(-c2cccs2)o1)c1cccnc1Cl	4.2%
Cc1nc2ccsc2c(=O)n1-c1cccc(Cl)c1	14.4%
CC(NC(=O)CN(C)Cc1ccc(Br)cc1)c1ccccc1 (stereo not drawn)	-19.3%
CCOc1ccc(/C=C2\SC(=S)N(NC(=O)c3ccncc3)C2=O)cc1OC	16.9%
CCS(=O)(=O)N1CCN(S(=O)(=O)c2ccc3c(c2)OCCO3)CC1	17.5%
CCn1c(SCC(=O)Nc2ccc(NC(=O)c3ccco3)c(OC)c2)nc2ccccc2c1=O	-20%
COC(=O)C(CC(C)C)NC(=O)c1ccc([N+](=O)[O-])cc1 (stereo not drawn)	-23.2%
Cc1cc(O)c(C2=Nc3ccccc3SC(c3ccc(Cl)cc3)C2)c(=O)o1 (stereo not drawn)	19.4%
Cc1cc(NC(=O)CCN2CCN(C)CC2)ccc1Br.Cl	-7.85%
O=C(NCCCc1ccccc1)C1CCN(S(=O)(=O)c2ccc(F)cc2)CC1	-60.7%
O=C(c1cccc(Br)c1)N1CCN(C2=NS(=O)(=O)c3ccccc32)CC1	-65.8%
CCOC(=O)C1=C(C)NC(=O)NC1c1cc(Br)c(O)c(OC)c1 (stereo not drawn)	-2.71%
